# Screening results as filed in PubChem.
# A selection: hits, their analogues and other compounds. The true share with any hit is near 2.2%.
# EWS-Fli block – EWS/Fli-driven NR0B1 reporter inhibitors, primary screen, A673 cells, NR0B1 luciferase, luminescence, MLPCN library. viability-normalised. 350,000 compounds, 0.67% hits. inhibition, % at 12.6 µM;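 active = mean inhibition of at least 50% after viability correction, with every replicate also passing that limit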;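 also: firefly luciferase signal divided by Alamar Blue viability fluorescence both relative to DMSO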
# LGR2 antag – inhibitors of bursicon-induced LGR2 CRE-luciferase signal, primary screen, cell-based, HEK293, CRE-luciferase reporter, bursicon stimulation; 380,000 compounds, 0.35% hits; inhibition, % at 9.99 µM; bursicon-stimulated, 4 h;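 active = drop in luminescence signal, shown as inhibition above about 50% in the replicate tests, limit read from the data, passing the limit was not always enough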;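 also: agonist challenge used bursicon conditioned medium at about half maximal strength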
# PGC1a acetyl inh – inhibitors of PGC1a acetylation signal, primary screen, cell-based, U2OS, AlphaScreen, inhibitor mode | AlphaScreen anti-acetyl-lysine; with virally co-expressed GCN5 acetyltransferase | inhibition, % at 15.6 µM | 350,000 compounds, 0.17% hits;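 active = every replicate shows inhibition of at least 40%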;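 also: 0% = neutral control wells and 100% = positive control wells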
# PAX8 reporter – inhibitors of PAX8-driven TPO luciferase reporter, primary screen, RMG-I cells, single concentration; SteadyGlo, 24 h; inhibition, % at 12.6 µM; 360,000 compounds, 1.2% hits; AID 652154, 2013;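 active = mean replicate inhibition at least 60% with every replicate also reaching 60%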;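 also: luciferase light reporting Pax8 driven TPO promoter activity; plate controls were median of neutral control wells for no effect and mitoxantrone controls for full effect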
# LMP1 NFkB inh – EBV LMP1-driven NF-kappaB luciferase reporter inhibitors, primary screen, cell-based, luminescence, single point | 350,000 compounds, 0.69% hits | inhibition, % at 12.5 µM | AID 504558, 2011 | LMP1-induced NF-kappaB luciferase reporter cells; in the data active = inhibition above about 41%;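 also: 0% = neutral control wells and 100% = reference inhibitor control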
# TRPM1 prom inh – inhibitors of MITF-dependent TRPM1 promoter reporter, primary screen, cell-based, SK-MEL-5, single point, luciferase. SK-MEL-5 TRPM1 promoter luciferase, 24 h. inhibition, % at 12.5 µM. 330,000 compounds, 0.83% hits;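 active = mean inhibition across replicates of 60% or more, whatever share of single replicates reaches that level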
# The depositor's hits bear a star; / = not tested or not shown.
SMILES,EWS-Fli block,LGR2 antag,PGC1a acetyl inh,PAX8 reporter,LMP1 NFkB inh,TRPM1 prom inh
COc1ccccc1-c1cc(C(F)(F)F)nc(S(C)(=O)=O)n1,/,/,-34.6,/,-5.0,91.5*
Cc1cc(C)cc(N=c2c([N+](=O)[O-])nn(-c3ccc4c(c3)OCCO4)n2O)c1,-7.5,-3.2,4.0,99.9*,16.0,7.1
O=C1C(Cl)=C(Nc2ccccc2)C(=O)c2ccccc21,/,-9.1,/,-12.5,93.1*,89.6*
Cc1cc(C(=O)COC(=O)c2cccc(O)c2)c(C)n1C1CC1,-27.5,72.7*,-2.3,-137.5,35.2,-10.9
COc1cccc(CN2C[C@@H]3N[C@H](C2)C3c2ccc(-c3ccccc3F)cc2)c1 (some centres undefined),11.4,-14.2,-108.2,9.9,/,/
C[C@@H]1CN([C@@H](C)CO)C(=O)c2cc(C#CC3CCCC3)cnc2O[C@@H]1CN(C)C(=O)Cc1ccccn1,-8.2,-5.4,3.6,-19.3,/,/
O=C(N[C@H]1C=C[C@H](CC(=O)N2CCc3ccccc3C2)O[C@H]1CO)C1CC1,-5.2,-0.2,1.2,3.9,/,/
COc1cc(-c2nc3ccccc3s2)ccc1O,/,/,4.3,/,-3.5,-12.6
COc1ccc2c(c1)/C(=C\c1cccc(/C=C3/C(=O)Nc4ccc(OC)cc43)n1)C(=O)N2,66.6*,73.7*,/,27.3,89.4*,98.3*
COc1ccc(S(=O)(=O)Nc2ccc3c(c2)C(=O)N([C@H](C)CO)C[C@H](C)[C@@H](CN(C)C(=O)Nc2ccc4c(c2)OCO4)OCCCC[C@@H](C)O3)cc1,-10.2,7.3,6.7,-7.2,/,/
CC(=O)c1cccc(NC(=O)/C=C/c2ccc([N+](=O)[O-])s2)c1,47.6,14.9,/,24.0,-89.8,92.0*
COc1ccc(CN(C)C[C@@H]2OCCCC[C@@H](C)Oc3ccc(NC(=O)Nc4cccc5ccccc45)cc3C(=O)N([C@@H](C)CO)C[C@H]2C)cc1,64.1*,13.2,-19.7,10.4,/,/
COc1ccc(C(=O)N/N=C/C(=O)c2ccccc2)cc1,/,-45.5,6.1,-267.0,-5.9,-79.1
CCN1/C(=C/C(=O)c2ccco2)Sc2ccccc21,/,-22.4,/,/,-18.5,20.4
COc1ccc(S(=O)(=O)N(C)C[C@@H]2Oc3ccc(NC(=O)Nc4ccc(C(F)(F)F)cc4)cc3CC(=O)N([C@H](C)CO)C[C@H]2C)cc1,-16.9,-1.6,16.6,0.3,/,/
COc1ccc(NC(=O)N(C)C[C@@H]2OCCCC[C@H](C)Oc3ccc(NC(=O)CCC(F)(F)F)cc3C(=O)N([C@H](C)CO)C[C@H]2C)cc1,0.2,9.2,-2.3,-9.0,/,/
CCCC#Cc1ccc([C@@H]2[C@@H](C#N)N(C(=O)C3CCCCC3)[C@@H]2CO)cc1,13.6,-4.4,2.8,27.3,/,/
CCOc1ccc(C(=O)Nc2cc(C)on2)cc1,/,/,-7.3,/,5.3,-25.3
O=C(Cc1ccccn1)N[C@H]1CC[C@H](CCn2cc(-c3ccccc3)nn2)O[C@@H]1CO,-5.8,-0.6,-76.4,78.8*,/,/
Cc1cc2oc(=O)cc(Cn3ncc(Cl)c(Cl)c3=O)c2cc1Cl,/,/,-39.1,/,-32.4,83.4*
O=C(c1ccncc1)N1CC2(C1)[C@H](c1ccccc1)[C@@H](CO)N2Cc1ccccn1,7.1,-25.5,7.4,-1.9,/,/
Cc1ccc(C(=O)NCC(=O)N(C)Cc2ccccc2C)s1,-37.8,1.7,/,-46.4,-3.1,/
O=C(c1ccccc1)N(C(=O)c1ccccc1)c1ncnc2c1C(c1ccccc1)c1c(ccc3ccccc13)O2 (centres undefined),20.2,-1.3,2.0,71.9*,-15.9,8.4
CN(C)CCn1c2ccccc2c2nc3ccc([N+](=O)[O-])cc3cc21,-19.7,-6.0,-4.3,75.7*,/,/
COc1ccc2c(c1)C(C)=CC(C)(C)N2S(=O)(=O)c1ccc(NC(C)=O)cc1,47.7,4.1,-14.5,63.7*,18.4,38.4
CCCCNC(=O)C(OC(=O)c1ccccc1)c1ccco1 (centres undefined),-3.9,/,/,11.1,/,/
